# Assay results published in PubChem BioAssay (EPA / NIEHS).
# Records with an inconclusive call do not appear. Some structures have more than one record in an assay (separate samples or runs), and their calls can disagree. Calls of active or inactive are those of the source. The calls were made as follows: active = hit-call score of the fitted dose curve at least 0.9, where 1 is the maximum; inconclusive = response in the unintended direction; inactive = score below 0.9.
# Molecular target: Cellular tumor antigen p53 (Homo sapiens) (UniProt P04637)
# Sequence (P04637 whole entry, looked up): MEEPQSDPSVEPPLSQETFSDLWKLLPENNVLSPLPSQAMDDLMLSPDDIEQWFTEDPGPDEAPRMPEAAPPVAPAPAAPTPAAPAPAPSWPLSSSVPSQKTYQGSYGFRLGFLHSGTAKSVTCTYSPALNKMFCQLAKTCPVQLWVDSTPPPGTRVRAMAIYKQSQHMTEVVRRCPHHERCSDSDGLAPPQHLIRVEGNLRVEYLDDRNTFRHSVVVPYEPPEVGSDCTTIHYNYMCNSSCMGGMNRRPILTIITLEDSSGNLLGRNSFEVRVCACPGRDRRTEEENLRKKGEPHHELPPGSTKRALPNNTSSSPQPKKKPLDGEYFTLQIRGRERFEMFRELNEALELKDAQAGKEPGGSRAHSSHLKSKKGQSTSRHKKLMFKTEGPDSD
# Experiment: TOX21_p53_BLA_p5_ratio: Tox21 HCT-116 p53 Agonism Beta-lactamase Assay, Ratio, Phase 5 (AID 2283599)
# Outline: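 HCT-116 cells carrying a p53-inducible beta-lactamase reporter were seeded at 4000 cells/well and dosed after 5 h with compound in DMSO (217-fold dilution). After 16 h at 37C, CCF4-AM substrate was added for 2 h, and the 460/530 nm emission ratio was scored as gain-of-signal versus DMSO.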
Structure (SMILES),outcome,AC50
CCCCCCCCCCCC#N,inactive,
O=C(NC(=O)c1c(F)cccc1F)Nc1ccc(Oc2ccc(C(F)(F)F)cc2Cl)cc1F,inactive,
CC1CCCC1.[C-]#[O+].[C-]#[O+].[C-]#[O+].[Mn],inactive,
CCCCNP(N)(N)=S,inactive,
Nc1ccccc1C(=O)Oc1ccc2ccccc2c1,,83.5 µM (active)
CC(C)CCCCCCCOC(=O)c1ccccc1C(=O)OCCCCCCCC(C)C,inactive,
CN(C)N,inactive,
Nc1ccc(Cl)c(Cl)c1,inactive,
CC(O)CN(CC(C)O)CC(C)O (configuration not stated),inactive,
Nc1cc(Cl)cc(Cl)c1,inactive,
O=[N+]([O-])c1ccc(Cl)cc1,inactive,
C=CCO,inactive,
[CH3][Sn]([Cl])([Cl])[Cl],inactive,
CC(=O)c1cc2c(cc1C)C(C)(C)C(C)CC2(C)C (configuration not stated),inactive,
c1cc(OCC2CO2)ccc1Cc1ccc(OCC2CO2)cc1 (configuration not stated),inactive,
C=CC(=O)OCCCCOC(=O)C=C,inactive,
c1ccc2c(c1)CCCC2,inactive,
[Cl][Sb]([Cl])[Cl],inactive,
CC(C)[C@@H](C(=O)O[C@@H](C#N)c1cccc(Oc2ccccc2)c1)c1ccc(Cl)cc1,inactive,
C[C@]12CC[C@H]3[C@@H](CC[C@@]45O[C@@H]4C(O)=C(C#N)C[C@]35C)[C@@H]1CC[C@@H]2O,inactive,68.6 µM (active)
O=[N+]([O-])c1cc([N+](=O)[O-])c2ccccc2c1,inactive,
O=C(O)C(Br)Br,inactive,
C=CC(=O)OCCO,inactive,

# System: not listed separately
# Experiment: TOX21_p53_BLA_p5_viability: Viability Assessment in the Tox21 HCT-116 p53 Agonism Beta-lactamase Assay, Phase 5 (AID 2283600)
# Outline: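 4000 cells/well; 5 h pre-incubation; DMSO compounds pin-transferred, 217-fold dilution; 16 h, 37C/5% CO2; CCF4-AM 2 h RT; CellTiter-Glo 30 min RT; luminescence.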
row,Structure (SMILES),outcome
1,CCCCCCCCCCCC#N,inactive
2,O=C(NC(=O)c1c(F)cccc1F)Nc1ccc(Oc2ccc(C(F)(F)F)cc2Cl)cc1F,inactive
3,CC1CCCC1.[C-]#[O+].[C-]#[O+].[C-]#[O+].[Mn],inactive
4,CCCCNP(N)(N)=S,inactive
5,Nc1ccccc1C(=O)Oc1ccc2ccccc2c1,inactive
6,C=CC(=O)OC,inactive
7,CN1C[C@H](C(=O)N[C@]2(C)O[C@@]3(O)[C@@H]4CCCN4C(=O)[C@H](Cc4ccccc4)N3C2=O)C=C2c3cccc4[nH]cc(c34)C[C@H]21,inactive
8,O=[N+]([O-])C=Cc1ccccc1,inactive
9,CC(O)CN(CC(C)O)CC(C)O (configuration not stated),inactive
10,Nc1cc(Cl)cc(Cl)c1,inactive
11,O=[N+]([O-])c1ccc(Cl)cc1,inactive
12,C=CCO,inactive
13,COC(=O)COc1ccc(Cl)cc1Cl,inactive
14,CC(=O)c1cc2c(cc1C)C(C)(C)C(C)CC2(C)C (configuration not stated),inactive
15,c1cc(OCC2CO2)ccc1Cc1ccc(OCC2CO2)cc1 (configuration not stated),inactive
16,c1ccc2c(c1)CCCC2,inactive
17,CCOC(=O)C1OC1(C)c1ccccc1 (configuration not stated),inactive
18,[Cl][Sb]([Cl])[Cl],inactive
19,CC(C)[C@@H](C(=O)O[C@@H](C#N)c1cccc(Oc2ccccc2)c1)c1ccc(Cl)cc1,inactive
20,C[C@]12CC[C@H]3[C@@H](CC[C@@]45O[C@@H]4C(O)=C(C#N)C[C@]35C)[C@@H]1CC[C@@H]2O,inactive
21,O=[N+]([O-])c1cc([N+](=O)[O-])c2ccccc2c1,inactive
22,O=C(O)C(Br)Br,inactive
23,C=CC(=O)OCCO,inactive
